Experimental findings from ChEMBL document CHEMBL3988442, “University of Dundee, Small-Polar-MMV Screening Library” (2021) are described below.

Out of some 48,000 compounds screened, about 13,000 (27%) showed an effect of 50% or more. The list shows a part of the results.

The subject of this test is Wolbachia pipientis. The test can be described thus: Anti-Wolbachia Cell-Based Screen. Format: functional. Also on record: scale not given: in the data most compounds retested in dose-response had high values. The conditions noted are these: 5 µM.
With `CCc1nc(CNc2ccc(C(=O)NCc3ccco3)cc2C)no1`, the “Percent Effect” value is listed as -7.097%.
With `COCCN1CCN(C(=O)C2CC=CC2)Cc2cccnc21` the figure was -8.576%; with `CN(Cc1ccc(F)cc1)C(=O)CN1CCCCC1Cn1cncn1` (stereo unspecified), -13.17%.
With `O=C(NS(=O)(=O)c1cc(Cl)sc1Cl)c1cccc2c1OCCO2` the figure was -19.53%; with `O=C1CC(N(C(=O)COc2ccc(F)cc2F)C2CC2)C(=O)N1` (stereo unspecified), 87.23%.
The value for `CC(C)c1nc(C2CCCN(C(=O)c3ccc4[nH]nnc4c3)C2)no1` (stereo unspecified) was 134.9%.
With `O=C(C1CCCc2[nH]ncc21)N1CCCC1` (stereo unspecified), the “Percent Effect” value is reported as -1.484%.
With `CC(C)(CNC(=O)Nc1nccs1)N1CCOCC1`, the “Percent Effect” value is given as -4.16%.
With `CN(C)C1CCN(C(=O)C2SCCc3ccccc32)CC1` (stereo unspecified) the figure was -22.58%; with `O=C(CCCn1ccnc1)N[C@H]1CN(C2CCCC2)C[C@@H]1C1CC1`, -1.542%; with `CCOCc1ncn2c1CN(S(=O)(=O)c1cccs1)CCC2`, -7.324%.
The value for `COCC(=O)N1CCCCC1c1nc(C)c2c(n1)N(CC1CC1)C(=O)C2` (stereo unspecified) was 105.7%.
The value for `NC(=O)c1nc(-c2ccc(Cl)cc2Cl)oc1N` was 118.4%; that for `CCCc1cc(C(=O)Nc2nc(SC)ns2)n(C)n1` was 129.6%.
Consider `CCc1nnc(CN2CCc3[nH]c(-c4ccc(OC)cc4)nc3C2)o1`, for which the “Percent Effect” value is recorded as -0.2672%.
The value for `O=C(CCc1ccccc1)N1CC(n2cncn2)C1` was 125.3%; that for `COCCN1CCCC(O)(CN2CCN(Cc3ccncc3)CC2)C1=O` (stereo unspecified) was -1.626%.
With `COCc1ncn(Cc2nc(-c3ccc(OC)cc3F)oc2C)n1` the figure was -0.9498%; with `CSCC(CCO)NC(=O)Nc1cccc(Br)c1` (stereo unspecified), -3.109%.
The value for `Cc1nn(C)c(C)c1C(=O)NCc1cccnc1OC1CCCC1` was 2.821%.
`Cc1cc(-c2ccccc2C(=O)O)nc(C2CCCN(C(C)C)C2)n1` (stereo unspecified): the “Percent Effect” value turned out to be 128.4%.
With `CCCc1nc(C)cc(N2CCC3(CCC(=O)N(CC(N)=O)C3)CC2)n1` the figure was 1.453%.
With `CC(C)N1CCCC1c1csc(N)n1` (stereo unspecified), the “Percent Effect” value is on record as 125.7%.
With `Cc1ccc(CN2Cc3c(C(=O)N(C)C)nn(C)c3C2)s1.O=C(O)C(F)(F)F` the figure was -8.124%; with `Cc1nccn1C1CCCN(C(=O)c2ccc(-n3cccn3)nc2)C1` (stereo unspecified), 122%.
For `Cc1ccc(CC(=O)N2CCOC(c3nc(C(C)(C)C)n[nH]3)C2)cn1` (stereo unspecified), the “Percent Effect” value is on record as 10.27%.
With `CC(C)(NCc1cccc(C#N)c1)c1ccc2c(c1)OCO2` the figure was 0.8425%.
Take `CC(C)n1cnc2c(-c3cccnc3)nc(C3CCNCC3)cc21.Cl.Cl`: the “Percent Effect” value is -47.69%.
With `O=C(CN1CCCCC1Cn1cncn1)NC1CCN(C2CC2)CC1` (stereo unspecified) the figure was -6.056%; with `Cc1nc(N2CCCC2)nc2c1CN(C(=O)c1ccco1)CC2`, 4.912%.
With `O=C(CC1CN(Cc2ccccc2)CCO1)Nc1ccccc1F` (stereo unspecified) the figure was -6.692%.
With `CC1(C)OC(=O)N(CC(=O)N2CCC(c3ccccc3F)C2)C1=O` (stereo unspecified) the figure was 96.35%; with `O=C(CN1CCOC1=O)N1CC[C@@H](c2ccc3ccccc3c2)[C@H](O)C1`, 1.475%.
In the case of `CCN(C)c1ncnc2c1CCN(C(=O)N1CCCC1)CC2.O=C(O)C(F)(F)F`, the “Percent Effect” value was -2.138%.
With `CCc1ccc(CN2CCN(C)C3(CCC(=O)N(CC4CC4)CC3)C2)o1` (stereo unspecified) the figure was 1.557%.
The value for `COc1ccc(CN2CCO[C@H]3[C@H](Oc4ccccn4)CC[C@@H]32)cc1.O=C(O)C(F)(F)F.O=C(O)C(F)(F)F` was -1.108%; that for `CCCn1nccc1C(=O)N1CCCN(CCCc2ccccc2)CC1` was -7.679%.
As to `CCC(=O)c1ccc(OCC(=O)NC(C)c2nnc(C)[nH]2)cc1` (stereo unspecified), the “Percent Effect” value was 8.329%.
The value for `CN1CCc2onc(Cn3cccc3)c2C1.O=C(O)C(F)(F)F` was -7.222%; that for `COc1ccc(CNC(Cn2cncn2)c2ccccc2)cc1O` (stereo unspecified) was -2.426%.
With `CCc1ccc(-c2nn3c(nc2=O)-c2ccccc2NC3C(=O)O)cc1` (stereo unspecified) the figure was -8.075%; with `CCN(Cc1noc(C)n1)C(=O)C(c1ccccc1C)N(C)C` (stereo unspecified), 20.53%; with `CCC(CO)N(Cc1cccnc1)Cc1ccc(-c2ccn[nH]2)s1` (stereo unspecified), 4.35%.
With `O=C(NCc1n[nH]c2c1CCCCC2)c1cnn2c1CCCC2` the figure was -12.98%; with `CC(C)CCN1C2(CCN(c3ncccn3)C2)c2ccccc2S1(=O)=O` (stereo unspecified), 105.2%; with `Cn1cc(-c2cc(C(F)F)n3nc(CCC(=O)O)nc3n2)cn1`, 133.7%.
For the compound `COc1ncc(-c2ccc(NC(C)=O)cc2)c(OC)n1`, the “Percent Effect” value stood at 97.6%.
As for `CC(C)(Oc1ccc(C(N)=O)cc1)C(=O)N(CCC#N)CC1CCCO1` (stereo unspecified), the “Percent Effect” value worked out at 108.9%.
With `CC(C)c1ccnc(N[C@H]2COC[C@@H]2N2CCCC2)n1` the figure was 5.714%; with `O=C(O)c1ccnc(-c2ccnc(COc3ccccc3Cl)n2)c1`, -33.61%.
The value for `CC(=O)N1CCC(NC2(Cc3cc(C(C)(C)O)on3)COC2)CC1` was 1.756%.
